Sfp PPTase inh – blocks B. subtilis Sfp PPTase activity. Q9F4F7. Biochemical Sfp PPTase activity, qHTS. Potency, µM, for inactives: largest response in the series, negative = inhibition, hits mostly inhibitors. actives 3.5% (n = 310,000). AID 1490;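 also: the enzyme is Sfp with the accession as filed and its product quenches rhodamine fluorescence; potency is read from the fitted curve at half-maximal effect; 0% = enzyme reaction without inhibitor and -100% = no enzyme wells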
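After 15 min at room temperature with compound, 15 nM Sfp received 5 uM rhodamine-CoA plus 12.5 uM BHQ-2-ybbR (50 mM Hepes pH 7.6, 10 mM MgCl2). Rate came from the fluorescence difference over 30 min, ex 525/em 598 nm.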
Tau fluor counter – counter-screen for tau fibril formation inhibitors; tau K18 P301L Alexa594 fluorescence, heparin fibrillization; Potency, µM (highest dose often 57.7 µM), for the others: at the highest dose activity change, negative = decrease; actives 0.93% (n = 280,000); AID 1463; also: potency is read from the fitted curve at half-maximal effect; nearly all actives have a fitted effect of over 55% in size
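Human tau K18 P301L (15 uM unlabeled, 0.24 uM Alexa 594-labeled) in 100 mM sodium acetate pH 7 with 20 uM heparin, 6 hr at 37 C. ThT 30 uM added, 1 hr ambient; Alexa 594 FP and total fluorescence read at 555/632 nm.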
Coupling enz – inhibits coupling enzyme system, counter-screen for aldolase hits; actives 0.67% (n = 290,000); coupling enzyme system counterscreen, AmpLite Red fluorescence; activity change, negative = inhibition, % at 58.2 µM, hits read low; AID 2472; in the data active = activity change below about -30%
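Coupling enzymes only (glyceraldehyde-3-phosphate) + compound, at 57.5 uM final, 10 min RT; add substrate/coupling/AmpLite Red mix, 20 min RT; fluorescence ex 525/em 598 nm. Actives flag coupling-system interference.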
Tau fibril ThT – inhibitors of human tau fibril formation, thioflavin T binding; recombinant tau K18 P301L (four-repeat tau fragment), heparin-induced fibrillization, ThT fluorescence; Potency, µM (titrated, usually from 57.4 µM), for the others: top-dose activity, negative = inhibition, most hits filed as inhibitors; actives 2.1% (n = 270,000); AID 1460; also: potency is read from the fitted curve at half-maximal effect; nearly all actives have a fitted effect of over 55% in size
Target sequence (P10636 561-689 P618L limits assumed): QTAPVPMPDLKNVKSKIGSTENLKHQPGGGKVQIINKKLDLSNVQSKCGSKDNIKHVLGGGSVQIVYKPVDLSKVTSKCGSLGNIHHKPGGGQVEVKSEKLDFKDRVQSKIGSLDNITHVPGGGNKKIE
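Tau K18 P301L fragment (15 uM unlabeled plus 0.24 uM Alexa 594-labeled) in 100 mM sodium acetate pH 7 with compound, fibrillization induced by 20 uM heparin for 6 hr at 37 C. Thioflavin T (30 uM) added, fluorescence read after 1 hr (ex 450, em 510 nm).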
Tau FP inhib – tau fibrillization inhibition (FP); actives 0.39% (n = 280,000); P10636; K18 P301L tau heparin fibrillization, Alexa594 FP, 6 h; Potency, µM (series often up to 57.7 µM), for the others: top-dose activity, negative = inhibition, hits mostly inhibitors; also: potency is read from the fitted curve at half-maximal effect; nearly all actives have a fitted effect of over 55% in size
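Human K18 P301L fragment (15 uM unlabeled plus 0.24 uM Alexa 594-labeled) in 100 mM sodium acetate pH 7 with compound, aggregation induced by 20 uM heparin for 6 hr at 37 C. ThT (30 uM) added for 1 hr, then Alexa 594 FP read.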
* marks the source's active call; other numbers are inactive results; u = inconclusive; x = no result given; ! = repeats disagree; [ ] = another dose, or the depositor's remark. Hits are enriched below; roughly 5.2% of the tested compounds scored in any of these assays. Unless noted, calls follow the shape of the dose curve; as a rule, active = well fitted curve in the direction sought with a large enough effect; inconclusive = small, poorly fitted or top-dose-only effect, or another doubt; inactive = no such curve, though single readings can be large; an effect the other way counts as inactive or inconclusive. Unless noted, % is scaled to controls: 0 for no effect and ±100 for the full control effect.

SMILES	Sfp PPTase inh	Tau fluor counter	Coupling enz	Tau fibril ThT	Tau FP inhib
COc1cc(-c2cc(OC)c3c(C)oc(C)c3c(=O)c2)ccc1OC(=O)c1ccccc1Cl	x	-11%	x	u	0%
COc1ccc(OC)c(Nc2nc(-c3sc(N)nc3C)cs2)c1	8.9µM*	14µM*[quencher]	-31*	11µM*	-9%
Cc1ccc(/C=C/C(=O)N2CCN(Cc3ccccc3)CC2)o1	-101%	-3%	-2	u	-12%
O=C1Nc2cc(C(=O)N3CCN(c4ccccc4F)CC3)ccc2NC1CSCc1ccccc1F (stereo not drawn)	56µM*	x	0	x	x
O=c1cc(-c2ccccc2O)oc2c1ccc1ccccc12	1%	-6%	7	-8%	-2%
CC(C)(C)c1ccc(NC(=O)CSc2nnc3scc(-c4ccccc4)n23)cc1	x	-24%	x	-13%	-14%
COc1ccc(NCC(=O)Nc2ccc(Cl)cc2C)c(OC)c1	-4%	u	-11	32µM*	-14%
O=C(O)c1ccccc1Nc1cccc(OCc2ccc3ccccc3n2)c1	u	8.9µM*[quencher]	-8	14µM*	-2%
C[C@H]1Cc2c(COc3ccccc3)nc3c(c2CO1)CN(S(=O)(=O)c1ccc(Cl)c2nonc12)CC3	13%	5%[11.6 µM]	-3	-2%[11.5 µM]	10%[11.6 µM]
c1c2c(cc3sc(N4CCCCC4)nc13)OCO2	-26%	-28%	-1	u	-17%
Cc1nnc(NN)n(N)c1=O	10µM*	-13%	-1	u	u
COc1ccc(C2CC(=O)N3CN(c4ccc(C)c(Cl)c4)CSC3=C2C#N)cc1 (stereo not drawn)	2.8µM*	-17%	-36*	32µM*	u
Cc1cc(/C([O-])=C(/C(=S)Nc2ccc(F)cc2)[n+]2ccccc2)c(C)n1Cc1ccccc1Cl	-15%	-15%	-2	u	-5%
Cn1ncc2c(Nc3cccc(Cl)c3)nc(Nc3cccc(Cl)c3)nc21	6%	u	-6	16%	8.9µM*
CCC(NC(=O)Nc1ccc(O)cc1)(C(F)(F)F)C(F)(F)F	u	u	-43*	u	u
COc1cccc(NC(=O)NNC(=O)CCc2ccc(O)c(O)c2)c1	56µM*	x	-3	x	x
c1coc(-c2nc3c4c5c(sc4ncn3n2)CCCC5)c1	7%	4%	-2	-1%	4%
CC(C)(C)c1ccc(S(=O)(=O)N2CCC(Oc3ccc(-n4cnnn4)cc3)CC2)cc1	x	-15%	x	9%	-2%
CC(C)(C)N(CC#CCC(O)(c1ccccc1)c1ccccc1)CCO	40µM*	-5%	0	-12%	-7%
CCOC(=O)c1sc(N(Cc2ccccc2)C(=O)COC(=O)c2ccc(O)cc2)nc1C	-4%	u	-2	-3%	14µM*
Nc1c(C(=O)NCCN2CCOCC2)c2nc3ccccc3nc2n1-c1ccccc1	u	-13%	-30*	u	1%
O=C(NCCc1ccccn1)/C(=C/c1ccco1)NC(=O)c1ccccc1	u	20%[2.34 µM]	-1	2%	4%
CN1C(=O)C2C3c4ccccc4C(c4ccccc43)[C@@H]2C1=O (stereo partly drawn)	8%	x	-1	x	x
COc1ccc(CCNC2CC(=O)N(CCc3ccc(OC)c(OC)c3)C2=O)cc1OC (stereo not drawn)	-15%	-2%	1	-15%	-2%
CC(=O)Nc1cccc(C(=O)OC(C(=O)c2ccc(C)cc2)c2ccccc2)c1 (stereo not drawn)	2%	u	x	13%	14µM*
SMILES	Sfp PPTase inh	Tau fluor counter	Coupling enz	Tau fibril ThT	Tau FP inhib
Cc1c(CCOC(=O)CC23CC4CC(CC(C4)C2)C3)sc[n+]1CC(=O)c1ccccc1	79µM*	2%	2	u	10%
CN1CCc2c(sc(/N=C/c3cc(Cl)ccc3O)c2C#N)C1	-10%	-28%	-2	u	0%
COc1ccc(C(=O)NCc2nc(-c3cccc(C)c3)no2)cc1OC	x	u	x	-10%	-10%
CN(C)c1nc(-c2ccoc2)nc2ccccc12	50µM*	-13%	2	u	-6%
Cc1sc2nc3ccc(NCc4ccco4)nn3c(=O)c2c1C	32µM*	-8%	2	u	-8%
CC(=O)Nc1ccc(OC(=O)c2ccc(Br)c([N+](=O)[O-])c2)cc1	-21%	u	4	25µM*	u
COc1cccc(C2C(C#N)=C(N)Oc3cc(C)n(Cc4ccccn4)c(=O)c32)c1OC (stereo not drawn)	11%	-10%	3	-4%	-3%
O=C(CN1c2ccccc2Sc2ccccc21)NNC(=O)Nc1ccc(Cl)cc1	-17%	5.6µM*[quencher]	1	x	11%
c1cnc2ccc(-c3ccc4ncccc4c3)cc2c1	10%	x	2	x	x
COc1ccc(C(=O)NCC(c2cccnc2)N2CCN(c3ccccc3F)CC2)cc1OC (stereo not drawn)	x	-2%	x	-4%	-1%
S=C(NCc1ccco1)Nc1ccccc1Cl	u	-14%	1	-8%	2%
CC(O)CNCCOc1ccccc1-c1ccccc1 (stereo not drawn)	71µM*	-1%	-17	-6%	2%
CCOc1cc(/C=C2\SC(=S)N(C(C(=O)O)c3ccccc3)C2=O)ccc1O (stereo not drawn)	40µM*	3%	20	u	0%
COCCCNC(=O)C1CCN(c2cc(C)nc3c(-c4ccc(OC)c(OC)c4)c(C)nn23)CC1	x	-12%	x	-10%	10%
COc1ccc(Nc2nc3ccc(Cl)cc3n3nnnc23)cc1OC	x	u	x	u	10%
CC(=O)c1cc(CN2CCC(N3CCC(C(=O)NC(C)C)CC3)CC2)cs1	19%	-14%	-1	-8%	-7%
Cc1ccc(-c2cn3c(n2)sc2cc(C(=O)NC(C)C45CC6CC(CC(C6)C4)C5)ccc23)cc1 (stereo not drawn)	x	0%	x	8%	-3%

Screening results deposited in PubChem BioAssay by National Center for Advancing Translational Sciences (NCATS).
